Source: PubChem BioAssay AID1159580 (chemical genetic matrix, 2015)
Values joined by “and” are separate entries in the source; they are usually repeats but may differ in a detail not shown here. Equal entries are not always repeated. The campaign covered roughly 5,500 compounds. About 2,000 (36%) were called active. Another 18% or so got no clear call; they are omitted. Cut-off read from the data, not from the text of the source: active = normalized growth mostly below about 0.91 (no sharp cut-off); inconclusive = no clear call, values can overlap the other calls; inactive = mostly above about 0.92. The list shows a part of the results.

Test: chemical genetic growth profiling, strain panel (AID 1159580);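 note: tested at 20 µM; growth read once vehicle control cultures reached saturation at 30 °C; 1 = growth at the plate median or of vehicle wells; lower values mean less growth of the strain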
Conditions: S. cerevisiae deletion strains, growth OD

Measured: normalized growth

CCOC(N)=O
inactive: locus YAL013W, strain DEP1, active compounds read low 0.999 | locus YAL021C, strain ccr4, active compounds read low 0.989 | locus YAL026C, strain drs2, active compounds read low 1 | locus YAL030W, strain snc1, active compounds read low 0.994 | locus YBL061C, strain skt5, active compounds read low 0.997 | locus YBR009C, strain hhf1, active compounds read low 0.987 | locus YBR021W, strain FUR4, active compounds read low 0.97 | locus YBR023C, strain chs3, active compounds read low 0.993 | locus YBR171W, strain sec66, active compounds read low 0.99 | locus YBR229C, strain ROT2, active compounds read low 0.999 | locus YBR231C, strain swc5, active compounds read low 0.995 | locus YBR279W, strain paf1, active compounds read low 0.991 | locus YCL011C, strain gbp2, active compounds read low 0.988 | locus YCL016C, strain dcc1, active compounds read low 1 | locus YCL029C, strain bik1, active compounds read low 1.01 | locus YCL061C, strain MRC1, active compounds read low 0.995 | locus YCL069W, strain vba3, active compounds read low 0.997 | locus YCR088W, strain abp1, active compounds read low 1 | locus YDL005C, strain med2, active compounds read low 0.986 | locus YDL035C, strain GPR1, active compounds read low 1.01 | locus YDL040C, strain nat1, active compounds read low 0.989 | locus YDL074C, strain BRE1, active compounds read low 1 | locus YDL101C, strain DUN1, active compounds read low 1 | locus YDL134C, strain PPH21, active compounds read low 1.01 | locus YDL185W, strain tfp1, active compounds read low 1.01 | locus YDL192W, strain arf1, active compounds read low 1.01 | locus YDR001C, strain nth1, active compounds read low 1 | locus YDR069C, strain doa4, active compounds read low 0.985 | locus YDR101C, strain arx1, active compounds read low 1 | locus YDR137W, strain rgp1, active compounds read low 1.01 | locus YDR150W, strain NUM1, active compounds read low 1 | locus YDR159W, strain sac3, active compounds read low 0.984 | locus YDR162C, strain NBP2, active compounds read low 0.973 | locus YDR195W, strain ref2 0.933 | locus YDR297W, strain sur2, active compounds read low 0.992 | locus YDR318W, strain mcm21, active compounds read low 1.02 | locus YDR334W, strain swr1, active compounds read low 1 | locus YDR335W, strain msn5, active compounds read low 0.997 | locus YDR388W, active compounds read low 1.01 | locus YDR392W, strain spt3, active compounds read low 0.997 | locus YDR502C, strain sam2, active compounds read low 1 | locus YEL003W, strain gim4, active compounds read low 0.997 | locus YEL037C, strain rad23, active compounds read low 1.01 | locus YEL061C, strain CIN8 (second series), active compounds read low 1.01 | locus YEL061C, strain CIN8, active compounds read low 1 | locus YER015W, strain faa2, active compounds read low 0.993 | locus YER016W, strain bim1, active compounds read low 0.997 | locus YER110C, active compounds read low 1.01 | locus YER111C, strain swi4, active compounds read low 0.995 | locus YER155C, strain BEM2 (second series), active compounds read low 0.994 | locus YER155C, strain BEM2, active compounds read low 1 | locus YER167W, strain BCK2, active compounds read low 1.01 | locus YFR010W, strain ubp6, active compounds read low 0.997 | locus YGL078C, strain dbp3, active compounds read low 1.01 | locus YGL086W, strain mad1, active compounds read low 1.01 | locus YGL167C, strain pmr1, active compounds read low 0.987 | locus YGL173C, strain kem1, active compounds read low 0.982 | locus YGL227W, strain vid30, active compounds read low 0.983 | locus YGL240W, strain doc1, active compounds read low 0.982 | locus YGL248W, strain PDE1, active compounds read low 1 | locus YGL253W, strain hxk2, active compounds read low 0.993 | locus YGR078C, strain PAC10, active compounds read low 0.991 | locus YGR135W, strain pre9, active compounds read low 0.991 | locus YGR229C, strain SMI1, active compounds read low 0.985 | locus YGR252W, strain gcn5, active compounds read low 1.08 | locus YHR013C, strain ard1, active compounds read low 0.975 | locus YHR027C, strain rpn1, active compounds read low 0.997 | locus YHR030C, strain SLT2, active compounds read low 1.01 and 0.987 | locus YHR079C, strain IRE1 (second series), active compounds read low 1.01 | locus YHR079C, strain IRE1, active compounds read low 0.983 | locus YHR094C, strain hxt1, active compounds read low 1 | locus YHR129C, strain ARP1, active compounds read low 1.01 | locus YHR142W, strain chs7, active compounds read low 0.995 | locus YHR200W, strain rpn10, active compounds read low 1.01 | locus YIL066C, strain RNR3, active compounds read low 1.03 | locus YIL073C, strain SPO22, active compounds read low 1.06 | locus YIL125W, strain kgd1, active compounds read low 1 | locus YIR030C, strain dcg1, active compounds read low 1 | locus YJL092W, strain hpr5, active compounds read low 0.995 | locus YJL095W, strain BCK1 (second series), active compounds read low 0.992 | locus YJL095W, strain BCK1, active compounds read low 1.01 and 0.996 | locus YJL115W, strain asf1, active compounds read low 0.999 | locus YJL129C, strain trk1, active compounds read low 1 | locus YJL134W, strain LCB3, active compounds read low 1.01 | locus YJL154C, strain vps35, active compounds read low 1 | locus YJL164C, strain tpk1, active compounds read low 0.991 | locus YJL166W, strain qcr8, active compounds read low 0.99 | locus YJL168C, strain set2, active compounds read low 1.02 | locus YJL187C, strain SWE1 (second series), active compounds read low 1.02 | locus YJL187C, strain SWE1, active compounds read low 0.997 | locus YJR043C, strain POL32, active compounds read low 1.02 | locus YJR066W, strain TOR1, active compounds read low 0.959
